The panel holds about 79,000 compounds, 15% with a hit somewhere; the sample as a whole holds those more often. The source made the active and inactive calls. Cut-off read from the data, not from the text of the source: active = growth inhibition above about 70%; inactive = the rest.
Assays:
[1] = NCI Yeast Anticancer Drug Screen. Data for the rad52 strain (AID 147);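 note: 0% = growth of vehicle-treated control cultures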; details: S. cerevisiae rad52 mutant growth inhibition, hits give high values
Procedure, shortened: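 Vehicle-treated cultures served as the reference for growth inhibition of compound-exposed yeast bearing a DNA repair mutation.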

[2] = NCI Yeast Anticancer Drug Screen. Data for the wt1 strain (AID 149);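 note: 0% = growth of vehicle-treated wt1 cultures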; details: S. cerevisiae wt1 strain (SPY 50644) growth inhibition, hits give high values
Procedure, shortened: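 Measured: growth of wt1 yeast under compound versus vehicle treatment, reported as inhibition.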

[3] = NCI Yeast Anticancer Drug Screen. Data for the rad50EPP+ strain (AID 151);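 note: 0% = growth of vehicle-treated control cultures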; details: S. cerevisiae rad50 mutant strain, hits give high values
Procedure, shortened: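 In this screen, rad50EPP+ yeast were exposed to compounds. Growth inhibition was scored against vehicle-treated controls.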

[4] = NCI Yeast Anticancer Drug Screen. Data for the mgt1 strain (AID 153); details: S. cerevisiae mgt1 mutant growth inhibition, hits give high values
Procedure, shortened: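 mgt1 strain exposed; growth vs vehicle control recorded as inhibition.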

[5] = NCI Yeast Anticancer Drug Screen. Data for the rad50 strain (AID 155);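 note: 0% = growth of vehicle-only cultures of the same strain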; details: S. cerevisiae rad50 strain growth inhibition, hits give high values
Procedure, shortened: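 Growth of the mutant yeast was measured after compound exposure and referenced to vehicle-treated cultures.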

[6] = NCI Yeast Anticancer Drug Screen. Data for the rad14 strain (AID 159);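 note: 0% = growth of vehicle-treated control cultures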; details: S. cerevisiae rad14 strain growth inhibition, hits give high values
Procedure, shortened: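 Here, inhibition of yeast growth was measured after compound exposure, using a strain with a genetic defect in DNA damage repair and vehicle-treated cultures as the reference.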

[7] = NCI Yeast Anticancer Drug Screen. Data for the sgs1 mgt1 strain (AID 161);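 note: 0% = growth of cultures given vehicle only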; details: S. cerevisiae sgs1 mgt1 strain, hits give high values
Procedure, shortened: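 Mutant yeast exposed to compound; growth scored against vehicle-only wells.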

[8] = NCI Yeast Anticancer Drug Screen. Data for the CLN2oe strain (AID 163);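 note: 0% = growth of vehicle-only control cultures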; details: S. cerevisiae CLN2oe strain, hits give high values
Procedure, shortened: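 Inhibition relative to vehicle-treated yeast is reported. Cells: strain with genetic alteration in cell-cycle control, grown with compound.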

[9] = NCI Yeast Anticancer Drug Screen. Data for the cln2 rad14 strain (AID 165);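 note: 0% = growth equal to vehicle treated cultures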; details: S. cerevisiae cln2 rad14 strain, hits give high values
Procedure, shortened: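 Each compound was tested on cln2 rad14 yeast. Inhibition of growth was calculated against vehicle-exposed controls.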

[10] = NCI Yeast Anticancer Drug Screen. Data for the bub3 strain (AID 167); details: S. cerevisiae bub3 mutant strain, hits give high values
Procedure, shortened: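 Whole-cell yeast assay. The mutant strain was incubated with compounds, and growth inhibition was determined by comparison with vehicle-treated cells.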

[11] = NCI Yeast Anticancer Drug Screen. Data for the wt2 strain (AID 169);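 note: 0% = growth of vehicle-treated yeast cultures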; details: S. cerevisiae wt2 strain growth inhibition, hits give high values
Procedure, shortened: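 Inhibition of yeast growth was determined after compound treatment, normalised to controls receiving only vehicle.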

[12] = NCI Yeast Anticancer Drug Screen. Data for the mlh1 strain (AID 171);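 note: 0% = growth of vehicle-treated control cultures of the same strain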; details: S. cerevisiae mlh1 strain growth inhibition, hits give high values
Procedure, shortened: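 Vehicle-normalised growth inhibition of a repair- or checkpoint-altered yeast strain following compound treatment.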

[13] = NCI Yeast Anticancer Drug Screen. Data for the sgs1 strain (AID 173);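 note: 0% = growth of vehicle-only control cultures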; details: S. cerevisiae sgs1 mutant, hits give high values
Procedure, shortened: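 Screen format: yeast with repair or checkpoint alterations, compound exposure, growth read relative to vehicle.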

[14] = NCI Yeast Anticancer Drug Screen. Data for the mlh1 rad18 strain (AID 175); details: S. cerevisiae mlh1 rad18 strain growth inhibition, hits give high values
Procedure, shortened: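 Vehicle-treated cultures served as the reference for growth inhibition in a yeast strain carrying DNA damage repair alterations exposed to each compound.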

[15] = NCI Yeast Anticancer Drug Screen. Data for the mec2-1 strain (AID 157); details: S. cerevisiae mec2-1 strain, hits give high values
Procedure, shortened: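 Vehicle-treated cultures served as reference for growth inhibition of compound-exposed mec2-1 yeast.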

[16] = NCI Yeast Anticancer Drug Screen. Data for the rad18 strain (AID 177); details: S. cerevisiae rad18 mutant growth inhibition, hits give high values
Procedure, shortened: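 Test articles were incubated with altered yeast defective in DNA damage repair. Results are given as inhibition of growth versus vehicle.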

[17] = at 5.0 µM (retest, dose inferred, filed as 0.5)
[18] = at 50.0 µM (retest, dose inferred, filed as 5.0)

Measured: growth inhibition

NCCNc1ccc(NCCN)c2c1C(=O)c1c(O)ccc(O)c1C2=O
active: [1]; at 3.7 µM 83% | [1]; at 11.0 µM 88% | [1]; at 33.0 µM 85% | [2]; at 33.0 µM 82% | [2]; at 100.0 µM 76% | [3]; at 11.0 µM 82% | [3]; at 33.0 µM 87% | [4]; at 33.0 µM 86% | [5]; at 3.7 µM 78% | [5]; [17] 73% | [5]; at 11.0 µM 87% | [5]; at 33.0 µM 85% | [5]; [18] 84% | [6]; at 33.0 µM 88% | [7]; [18] 77% | [8]; at 33.0 µM 82% | [9]; [18] 77% | [10]; at 33.0 µM 85% | [10]; [18] 70% | [11]; at 33.0 µM 80% | [12]; at 33.0 µM 86% | [13]; at 33.0 µM 86% | [14]; [18] 82%
inactive: [1]; at 1.2 µM 24% | [1]; at 100.0 µM 63% | [2]; at 1.2 µM 0% | [2]; at 3.7 µM 9% | [2]; at 11.0 µM 7% | [3]; at 1.2 µM 30% | [3]; at 3.7 µM 62% | [3]; at 100.0 µM 66% | [4]; at 1.2 µM -30% | [4]; at 3.7 µM -21% | [4]; at 11.0 µM -9% | [4]; at 100.0 µM 66% | [5]; at 1.2 µM 20% | [5]; at 50.0 µM 29.6% | [5]; at 100.0 µM 65% | [6]; at 1.2 µM -4% | [6]; at 3.7 µM 5% | [6]; at 11.0 µM 18% | [6]; at 100.0 µM 68% | [7]; [17] 17% | [7]; at 50.0 µM 65% | [8]; at 1.2 µM 28% | [8]; at 3.7 µM 20% | [8]; at 11.0 µM 32% | [8]; at 100.0 µM 52% | [9]; [17] 21% | [9]; at 50.0 µM 64.5% | [10]; at 1.2 µM 0% | [10]; at 3.7 µM 23% | [10]; [17] 11% | [10]; at 11.0 µM 5% | [10]; at 50.0 µM 60% | [10]; at 100.0 µM 62% | [11]; at 1.2 µM -15% | [11]; at 3.7 µM 2% | [11]; at 11.0 µM 44% | [11]; at 100.0 µM 52% | [12]; at 1.2 µM 2% | [12]; at 3.7 µM 20% | [12]; at 11.0 µM 20% | [12]; at 100.0 µM 66% | [13]; at 1.2 µM 11% | [13]; at 3.7 µM 42% | [13]; at 11.0 µM 40% | [13]; at 100.0 µM 63% | [14]; [17] 14% | [14]; at 50.0 µM 46%

NC(=S)N/N=C\c1nccc2ccccc12
active: [1]; at 33.0 µM 95% | [1]; at 100.0 µM 99% | [2]; at 33.0 µM 76% | [2]; at 100.0 µM 99% | [3]; at 100.0 µM 97% | [5]; at 33.0 µM 97% | [5]; [18] 96% | [5]; at 50.0 µM 99% | [5]; at 100.0 µM 97% | [15]; at 11.0 µM 97% | [15]; at 33.0 µM 99% | [15]; [18] 98% | [15]; at 50.0 µM 99.5% | [15]; at 100.0 µM 99% | [6]; at 33.0 µM 98% | [6]; at 100.0 µM 99% | [7]; [18] 98% | [7]; at 50.0 µM 99% | [8]; at 33.0 µM 96% | [8]; at 100.0 µM 99% | [9]; [18] 97% | [9]; at 50.0 µM 97.5% | [10]; at 33.0 µM 96% | [10]; [18] 97% | [10]; at 50.0 µM 99.2% | [10]; at 100.0 µM 97% | [11]; at 33.0 µM 97% | [11]; at 100.0 µM 99% | [12]; at 33.0 µM 97% | [12]; at 100.0 µM 99% | [13]; at 33.0 µM 99% | [13]; at 100.0 µM 99% | [14]; [18] 96% | [14]; at 50.0 µM 98.4% | [16]; at 33.0 µM 97% | [16]; at 100.0 µM 99%
inactive: [1]; at 1.2 µM -10% | [1]; at 3.7 µM -3% | [1]; at 11.0 µM 40% | [2]; at 1.2 µM -6% | [2]; at 3.7 µM -7% | [2]; at 11.0 µM 16% | [3]; at 1.2 µM 1% | [3]; at 3.7 µM -1% | [3]; at 11.0 µM -16% | [3]; at 33.0 µM 27% | [5]; at 1.2 µM -5% | [5]; at 3.7 µM -3% | [5]; [17] -151% | [5]; at 11.0 µM 46% | [15]; at 1.2 µM 4% | [15]; at 3.7 µM 46% | [15]; [17] 50% | [6]; at 1.2 µM -3% | [6]; at 3.7 µM 4% | [6]; at 11.0 µM 51% | [7]; [17] -64% | [8]; at 1.2 µM 0% | [8]; at 3.7 µM -11% | [8]; at 11.0 µM 35% | [9]; [17] -99% | [10]; at 1.2 µM -9% | [10]; at 3.7 µM -15% | [10]; [17] -107% | [10]; at 11.0 µM 26% | [11]; at 1.2 µM -5% | [11]; at 3.7 µM -4% | [11]; at 11.0 µM 14% | [12]; at 1.2 µM 3% | [12]; at 3.7 µM -9% | [12]; at 11.0 µM 34% | [13]; at 1.2 µM -3% | [13]; at 3.7 µM 6% | [13]; at 11.0 µM 50% | [14]; [17] -135% | [16]; at 1.2 µM -1% | [16]; at 3.7 µM 3% | [16]; at 11.0 µM 39%

From PubChem BioAssay (NCI)
